This is part of a sample that, as a whole, favours compounds with a hit. Of some 79,000 tested, about 15% had one in any assay. Values without a mark were called inactive. Active and inactive are the calls of the source. Cut-off read from the data, not from the text of the source: active = growth inhibition above about 70%; inactive = the rest.
Columns and labels:
[1] = NCI Yeast Anticancer Drug Screen. Data for the wt1 strain (AID 149);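 note: 0% = growth of vehicle-treated wt1 cultures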; conditions: S. cerevisiae wt1 strain (SPY 50644) growth inhibition, hits give high values
Summary of the method: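 wt1 strain grown with compound or vehicle; inhibition taken from the growth difference.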

[2] = NCI Yeast Anticancer Drug Screen. Data for the rad50EPP+ strain (AID 151);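 note: 0% = growth of vehicle-treated control cultures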; conditions: S. cerevisiae rad50 mutant strain, hits give high values
Summary of the method: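 Compounds were applied to the rad50EPP+ yeast strain, which bears a defined DNA repair alteration, and growth inhibition was determined relative to vehicle-treated cultures.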

[3] = NCI Yeast Anticancer Drug Screen. Data for the rad50 strain (AID 155);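 note: 0% = growth of vehicle-only cultures of the same strain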; conditions: S. cerevisiae rad50 strain growth inhibition, hits give high values
Summary of the method: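 DNA repair mutant yeast, compound exposure, growth read-out; inhibition is taken relative to vehicle.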

[4] = NCI Yeast Anticancer Drug Screen. Data for the mec2-1 strain (AID 157); conditions: S. cerevisiae mec2-1 strain, hits give high values
Summary of the method: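 Strain: mec2-1 (DNA repair/cell cycle alteration). Compound exposure, then growth measured; inhibition expressed relative to vehicle.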

[5] = NCI Yeast Anticancer Drug Screen. Data for the rad14 strain (AID 159);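 note: 0% = growth of vehicle-treated control cultures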; conditions: S. cerevisiae rad14 strain growth inhibition, hits give high values
Summary of the method: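 DNA repair-defective yeast, compound-exposed; % growth inhibition derived by comparison with vehicle-treated controls.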

[6] = NCI Yeast Anticancer Drug Screen. Data for the sgs1 mgt1 strain (AID 161);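 note: 0% = growth of cultures given vehicle only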; conditions: S. cerevisiae sgs1 mgt1 strain, hits give high values
Summary of the method: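 Inhibition of yeast growth, normalised to vehicle-treated controls, is reported for a strain bearing genetic alterations in DNA damage repair.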

[7] = NCI Yeast Anticancer Drug Screen. Data for the CLN2oe strain (AID 163);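 note: 0% = growth of vehicle-only control cultures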; conditions: S. cerevisiae CLN2oe strain, hits give high values
Summary of the method: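 Growth of a genetically modified yeast strain is measured after compound exposure and compared with cultures given vehicle alone.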

[8] = NCI Yeast Anticancer Drug Screen. Data for the cln2 rad14 strain (AID 165);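 note: 0% = growth equal to vehicle treated cultures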; conditions: S. cerevisiae cln2 rad14 strain, hits give high values
Summary of the method: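 Compounds are applied to the cln2 rad14 yeast strain, and growth is then compared with that of vehicle-treated cultures to give inhibition.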

[9] = NCI Yeast Anticancer Drug Screen. Data for the bub3 strain (AID 167); conditions: S. cerevisiae bub3 mutant strain, hits give high values
Summary of the method: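 In this screen, a yeast mutant lacking normal mitotic checkpoint function is challenged with compound. Relative growth versus vehicle gives the inhibition value.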

[10] = NCI Yeast Anticancer Drug Screen. Data for the wt2 strain (AID 169);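 note: 0% = growth of vehicle-treated yeast cultures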; conditions: S. cerevisiae wt2 strain growth inhibition, hits give high values
Summary of the method: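 This strain belongs to a panel of yeast strains with defined genetic alterations in DNA damage repair or cell cycle control. Compounds are applied, and growth inhibition is measured against vehicle-treated cultures.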

[11] = NCI Yeast Anticancer Drug Screen. Data for the mlh1 strain (AID 171);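 note: 0% = growth of vehicle-treated control cultures of the same strain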; conditions: S. cerevisiae mlh1 strain growth inhibition, hits give high values
Summary of the method: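 Growth of the mutant yeast strain after compound exposure, expressed as inhibition relative to vehicle-only controls.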

[12] = NCI Yeast Anticancer Drug Screen. Data for the sgs1 strain (AID 173);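 note: 0% = growth of vehicle-only control cultures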; conditions: S. cerevisiae sgs1 mutant, hits give high values
Summary of the method: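 Growth of a yeast strain bearing a defined genetic alteration is measured after compound treatment. Inhibition is expressed relative to vehicle-only controls.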

[13] = NCI Yeast Anticancer Drug Screen. Data for the mlh1 rad18 strain (AID 175); conditions: S. cerevisiae mlh1 rad18 strain growth inhibition, hits give high values
Summary of the method: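 Read-out is yeast growth inhibition, calculated against vehicle-only controls. The compound was applied to a strain engineered with DNA damage repair alterations.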

[14] = NCI Yeast Anticancer Drug Screen. Data for the rad18 strain (AID 177); conditions: S. cerevisiae rad18 mutant growth inhibition, hits give high values
Summary of the method: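 Growth of the mutant yeast strain after compound exposure, normalised to vehicle-only cultures.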

[15] = NCI Yeast Anticancer Drug Screen. Data for the mgt1 strain (AID 153); conditions: S. cerevisiae mgt1 mutant growth inhibition, hits give high values
Summary of the method: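 Strain: mgt1 yeast, one of a set carrying defined DNA damage repair or cell cycle control alterations. Compound-treated growth compared with vehicle.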

[16] = at 5.0 µM (retest, dose inferred, filed as 0.5)
[17] = at 50.0 µM (retest, dose inferred, filed as 5.0)

Structure (SMILES): c1ccc2c(c1)ccc1c3ccncc3ccc21
- growth inhibition ([1]; at 1.2 µM): -6%
- growth inhibition ([1]; at 3.7 µM): -3%
- growth inhibition ([1]; at 11.0 µM): 47%
- growth inhibition ([1]; at 33.0 µM): 99% (active)
- growth inhibition ([1]; at 100.0 µM): 97% (active)
- growth inhibition ([2]; at 1.2 µM): 35%
- growth inhibition ([2]; at 3.7 µM): 86% (active)
- growth inhibition ([2]; at 11.0 µM): 98% (active)
- growth inhibition ([2]; at 33.0 µM): 98% (active)
- growth inhibition ([2]; at 100.0 µM): 92% (active)
- growth inhibition ([3]; at 1.2 µM): 12%
- growth inhibition ([3]; at 3.7 µM): 74% (active)
- growth inhibition [3, 16]: 90% (active)
- growth inhibition ([3]; at 11.0 µM): 98% (active)
- growth inhibition ([3]; at 33.0 µM): 99% (active)
- growth inhibition [3, 17]: 94% (active)
- growth inhibition ([3]; at 50.0 µM): 97.8% (active)
- growth inhibition ([3]; at 100.0 µM): 93% (active)
- growth inhibition ([4]; at 1.2 µM): 3%
- growth inhibition ([4]; at 3.7 µM): 4%
- growth inhibition [4, 16]: -15%
- growth inhibition ([4]; at 11.0 µM): 85% (active)
- growth inhibition ([4]; at 33.0 µM): 99% (active)
- growth inhibition [4, 17]: 95% (active)
- growth inhibition ([4]; at 50.0 µM): 98.2% (active)
- growth inhibition ([4]; at 100.0 µM): 98% (active)
- growth inhibition ([5]; at 1.2 µM): 9%
- growth inhibition ([5]; at 3.7 µM): 15%
- growth inhibition ([5]; at 11.0 µM): 90% (active)
- growth inhibition ([5]; at 33.0 µM): 99% (active)
- growth inhibition ([5]; at 100.0 µM): 96% (active)
- growth inhibition [6, 16]: -15%
- growth inhibition [6, 17]: 97% (active)
- growth inhibition ([6]; at 50.0 µM): 98% (active)
- growth inhibition ([7]; at 1.2 µM): 0%
- growth inhibition ([7]; at 3.7 µM): 13%
- growth inhibition ([7]; at 11.0 µM): 93% (active)
- growth inhibition ([7]; at 33.0 µM): 99% (active)
- growth inhibition ([7]; at 100.0 µM): 96% (active)
- growth inhibition [8, 16]: -11%
- growth inhibition [8, 17]: 96% (active)
- growth inhibition ([8]; at 50.0 µM): 96% (active)
- growth inhibition ([9]; at 1.2 µM): 8%
- growth inhibition ([9]; at 3.7 µM): 35%
- growth inhibition [9, 16]: 16%
- growth inhibition ([9]; at 11.0 µM): 93% (active)
- growth inhibition ([9]; at 33.0 µM): 99% (active)
- growth inhibition [9, 17]: 96% (active)
- growth inhibition ([9]; at 50.0 µM): 97.1% (active)
- growth inhibition ([9]; at 100.0 µM): 98% (active)
- growth inhibition ([10]; at 1.2 µM): -3%
- growth inhibition ([10]; at 3.7 µM): 0%
- growth inhibition ([10]; at 11.0 µM): 80% (active)
- growth inhibition ([10]; at 33.0 µM): 99% (active)
- growth inhibition ([10]; at 100.0 µM): 96% (active)
- growth inhibition ([11]; at 1.2 µM): 4%
- growth inhibition ([11]; at 3.7 µM): 2%
- growth inhibition ([11]; at 11.0 µM): 83% (active)
- growth inhibition ([11]; at 33.0 µM): 99% (active)
- growth inhibition ([11]; at 100.0 µM): 96% (active)
- growth inhibition ([12]; at 1.2 µM): -3%
- growth inhibition ([12]; at 3.7 µM): 12%
- growth inhibition ([12]; at 11.0 µM): 96% (active)
- growth inhibition ([12]; at 33.0 µM): 99% (active)
- growth inhibition ([12]; at 100.0 µM): 94% (active)
- growth inhibition [13, 16]: -4%
- growth inhibition [13, 17]: 94% (active)
- growth inhibition ([13]; at 50.0 µM): 97.5% (active)
- growth inhibition ([14]; at 1.2 µM): -2%
- growth inhibition ([14]; at 3.7 µM): 18%
- growth inhibition ([14]; at 11.0 µM): 96% (active)
- growth inhibition ([14]; at 33.0 µM): 99% (active)
- growth inhibition ([14]; at 100.0 µM): 94% (active)

Structure (SMILES): O=C(O)c1ccccc1.[Ag]
- growth inhibition ([1]; at 1.2 µM): 88% (active)
- growth inhibition ([1]; at 3.7 µM): 101% (active)
- growth inhibition ([1]; at 11.0 µM): 99% (active)
- growth inhibition ([1]; at 33.0 µM): 99% (active)
- growth inhibition ([1]; at 100.0 µM): 99% (active)
- growth inhibition ([2]; at 1.2 µM): 94% (active)
- growth inhibition ([2]; at 3.7 µM): 101% (active)
- growth inhibition ([2]; at 11.0 µM): 99% (active)
- growth inhibition ([2]; at 33.0 µM): 99% (active)
- growth inhibition ([2]; at 100.0 µM): 98% (active)
- growth inhibition ([15]; at 1.2 µM): 98% (active)
- growth inhibition ([15]; at 3.7 µM): 101% (active)
- growth inhibition ([15]; at 11.0 µM): 99% (active)
- growth inhibition ([15]; at 33.0 µM): 99% (active)
- growth inhibition ([15]; at 100.0 µM): 99% (active)
- growth inhibition ([5]; at 1.2 µM): 91% (active)
- growth inhibition ([5]; at 3.7 µM): 101% (active)
- growth inhibition ([5]; at 11.0 µM): 99% (active)
- growth inhibition ([5]; at 33.0 µM): 99% (active)
- growth inhibition ([5]; at 100.0 µM): 99% (active)
- growth inhibition ([7]; at 1.2 µM): 50%
- growth inhibition ([7]; at 3.7 µM): 101% (active)
- growth inhibition ([7]; at 11.0 µM): 98% (active)
- growth inhibition ([7]; at 33.0 µM): 98% (active)
- growth inhibition ([7]; at 100.0 µM): 98% (active)
- growth inhibition ([10]; at 1.2 µM): 76% (active)
- growth inhibition ([10]; at 3.7 µM): 101% (active)
- growth inhibition ([10]; at 11.0 µM): 99% (active)
- growth inhibition ([10]; at 33.0 µM): 99% (active)
- growth inhibition ([10]; at 100.0 µM): 99% (active)
- growth inhibition ([11]; at 1.2 µM): 96% (active)
- growth inhibition ([11]; at 3.7 µM): 101% (active)
- growth inhibition ([11]; at 11.0 µM): 99% (active)
- growth inhibition ([11]; at 33.0 µM): 99% (active)
- growth inhibition ([11]; at 100.0 µM): 99% (active)
- growth inhibition ([12]; at 1.2 µM): 75% (active)
- growth inhibition ([12]; at 3.7 µM): 101% (active)
- growth inhibition ([12]; at 11.0 µM): 99% (active)
- growth inhibition ([12]; at 33.0 µM): 99% (active)
- growth inhibition ([12]; at 100.0 µM): 99% (active)
- growth inhibition ([14]; at 1.2 µM): 74% (active)
- growth inhibition ([14]; at 3.7 µM): 101% (active)
- growth inhibition ([14]; at 11.0 µM): 99% (active)
- growth inhibition ([14]; at 33.0 µM): 99% (active)
- growth inhibition ([14]; at 100.0 µM): 99% (active)

Structure (SMILES): c1ccc(N2N=C3N(c4ccccc4)C2N3c2ccccc2)cc1
- growth inhibition ([1]; at 1.2 µM): -46%
- growth inhibition ([1]; at 3.7 µM): -41%
- growth inhibition ([1]; at 11.0 µM): -16%
- growth inhibition ([1]; at 33.0 µM): 34%
- growth inhibition ([1]; at 100.0 µM): 93% (active)
- growth inhibition ([2]; at 1.2 µM): -13%
- growth inhibition ([2]; at 3.7 µM): -8%
- growth inhibition ([2]; at 11.0 µM): -5%
- growth inhibition ([2]; at 33.0 µM): 6%
- growth inhibition ([2]; at 100.0 µM): 1%
- growth inhibition ([3]; at 1.2 µM): 1%
- growth inhibition ([3]; at 3.7 µM): 7%
- growth inhibition [3, 16]: 43%
- growth inhibition ([3]; at 11.0 µM): 26%
- growth inhibition ([3]; at 33.0 µM): 70% (active)
- growth inhibition [3, 17]: 97% (active)
- growth inhibition ([3]; at 50.0 µM): 81% (active)
- growth inhibition ([3]; at 100.0 µM): 92% (active)
- growth inhibition ([4]; at 1.2 µM): -19%
- growth inhibition ([4]; at 3.7 µM): -22%
- growth inhibition [4, 16]: 35%
- growth inhibition ([4]; at 11.0 µM): 3%
- growth inhibition ([4]; at 33.0 µM): 44%
- growth inhibition [4, 17]: 98% (active)
- growth inhibition ([4]; at 50.0 µM): 69.2%
- growth inhibition ([4]; at 100.0 µM): 93% (active)
- growth inhibition ([5]; at 1.2 µM): -33%
- growth inhibition ([5]; at 3.7 µM): -36%
- growth inhibition ([5]; at 11.0 µM): -20%
- growth inhibition ([5]; at 33.0 µM): 20%
